Laboratory results published in PubChem BioAssay (NCATS).
Results filed as inconclusive are left out. Activity calls are given as the source filed them. The call rests on the fitted dose curve; in most records, active means well fitted curve in the direction sought with a large enough effect; inconclusive means small, poorly fitted or top-dose-only effect, or another doubt; inactive means no such curve, though single readings can be large; an effect the other way counts as inactive or inconclusive.

Experiments:
[1] = Cellular Toxicity (caspase-3) N2a (AID 665); settings: N2a cells, luminescence, normalized: DMSO 0%, 10 µM staurosporine 100%; at 92.2 µM (top of the series);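 further: compound exposure lasted 16 h at 37 °C before readout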
Summary of the method: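 Mouse N2a neuroblastoma cells, 1500 per well, treated 16 h at 37 °C in complete medium; caspase-3/7 activity by Caspase-Glo luminescence after 1 h. Normalized to DMSO and 10 uM staurosporine; AC50 from Hill fits.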

[2] = Cellular Toxicity (caspase-3) NIH 3T3 (AID 666);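 further: caspase signal read after 16 h compound exposure; 0% = DMSO basal and 100% = 100 µM tamoxifen stimulation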
Summary of the method: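 Mouse NIH 3T3 fibroblasts (1000/well) treated 16 h at 37 C; caspase-3/7 activity measured by Caspase-Glo 3/7 luminescence after 20 min. Normalized to DMSO and 100 uM tamoxifen; AC50 from Hill fits.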

[3] = Cellular Toxicity (caspase-3) Renal Proximal Tubule (AID 667); settings: renal proximal tubule cells; at 91.7 µM (top of the series), primary cells freshly taken from rat, solvent-only wells 0%, staurosporine 100% unless noted;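 further: cells exposed to compound for 16 hours at 37 °C before detection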
Summary of the method: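 In qHTS format, rat primary proximal tubule cells seeded at 1000 per well are exposed to compounds for 16 hours at 37 °C. An increase in Caspase-Glo 3/7 luminescence indicates caspase activation.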

[4] = biological target: Cytochrome P450 3A4 (Homo sapiens) (UniProt P08684); assay: qHTS Assay for Inhibitors and Substrates of Cytochrome P450 3A4 (AID 884); further: on the % scale 0 is the no-effect control and ±100 the full control effect; nearly all actives have a fitted effect of over 50% in size
Summary of the method: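 20 nM human CYP3A4 with 25 uM Luciferin-PPXE (at KM) in 200 mM KPO4, preincubated 10 min with compound; NADPH regeneration started a 60 min RT reaction. Luciferin detected by luminescence, normalized to 57 uM ketoconazole as full inhibition.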

[5] = Cell Viability - LYMP2-001 (AID 921);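 further: 0% = DMSO only and full inhibition = tetraoctylammonium bromide control wells; nearly all actives have a fitted effect of over 70% in size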
Summary of the method: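 qHTS, 1536-well; lymphoblastoid cells, 24 hr compound, 37 C; ATP by CellTiter-Glo, 30 min RT; luminescence; Hill-fit AC50.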

[6] = MultiTox-Fluor Cytotoxicity Assay - LYMP1-001 - Dead Cells (AID 946)
Summary of the method: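 Cytotoxicity as increased dead-cell protease fluorescence (bis-AAF-R110, 485/520 nm), read 60 min after MultiTox-Fluor reagent. Human lymphoblastoid line exposed 16 h; Hill-fitted AC50, with DMSO as 0% and 15 uM tetraoctylammonium bromide as 100%.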

[7] = MultiTox-Fluor Cytotoxicity Assay - LYMP1-001 - Live Cells (AID 947);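 further: 0% = DMSO only and full inhibition = tetraoctylammonium bromide control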
[8] = Cell Viability - LYMP1-002 - Assay at 16 hr (AID 948);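 further: 0% = DMSO alone and full effect = 92 µM tetraoctylammonium bromide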
Summary of the method: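 Acute cytotoxicity is scored as a concentration-dependent fall in intracellular ATP in a human lymphoblastoid line (LYMP1-002) after 16 hr compound exposure at 37 C, measured by luciferase luminescence.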

[9] = MultiTox-Fluor Cytotoxicity Assay - LYMP1-002 - Live Cells (AID 955); further: on the % scale 0 is the no-effect control and ±100 the full control effect
Summary of the method: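 Human lymphoblastoid LYMP1-002 cells, 2500/well, treated 16 h at 37 C in complete medium. Live-cell protease activity via GF-AFC fluorescence (Ex/Em 405/510) after 60 min reagent incubation; AC50 from Hill fits.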

[10] = MultiTox-Fluor Cytotoxicity Assay - LYMP1-002 - Dead Cells (AID 960); further: nearly all actives have a fitted effect of over 60% in size
Summary of the method: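 Human lymphoblastoid LYMP1-002 cells, 2500/well, treated 16 h at 37 C; dead-cell protease cleavage of bis-AAF-R110 read by fluorescence (485/520); normalized to DMSO and 15 uM tetraoctylammonium bromide; AC50 from Hill fit.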

[11] = MultiTox-Fluor Cytotoxicity Assay - LYMP1-003 - Dead Cells (AID 961); further: nearly all actives have a fitted effect of over 70% in size
Summary of the method: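 Dead-cell protease release, detected as bis-AAF-R110 fluorescence at 485/520 nm, was measured in LYMP1-003 cells after 16 h compound treatment at 37 C. AC50 values came from Hill-modeled qHTS curves normalized to DMSO (0%) and 15 uM tetraoctylammonium bromide (100%).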

[12] = MultiTox-Fluor Cytotoxicity Assay - LYMP1-003 - Live Cells (AID 962);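 further: 0% = DMSO only and full loss = 92 µM tetraoctylammonium bromide; cytotoxic hits lower the live-cell protease signal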
Summary of the method: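 LYMP1-003 lymphoblastoid cells, 2500/well in complete medium, treated 16 h at 37 C; live-cell protease cleavage of GF-AFC read by fluorescence (Ex/Em 405/510) after 60 min reagent; AC50 from Hill fits of concentration-response.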

[13] = Cell Viability - LYMP1-003 - Assay at 24 hr (AID 963);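 further: plate controls were DMSO only for no effect and tetraoctylammonium bromide positive control for full effect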
Summary of the method: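 Human lymphoblastoid LYMP1-003 cells, 2500/well, treated 24 h at 37 C in complete medium. Viability read as intracellular ATP by CellTiter-Glo luminescence after 30 min at room temperature; AC50 from Hill-equation fits of qHTS concentration-response.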

[14] = Cell Viability - LYMP2-003 (AID 965);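 further: cells exposed to compounds for 24 h before reading; 0% = DMSO only and full effect = 92 µM tetraoctylammonium bromide; nearly all actives have a fitted effect of over 50% in size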
Summary of the method: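 Acute cytotoxicity is scored as a concentration-dependent drop in intracellular ATP, measured by luciferase luminescence in human lymphoblastoid cells treated for 24 hours at 37 C. AC50 values derive from Hill-equation modelling.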

[15] = Cell Viability - LYMP2-004 (AID 966);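 further: plate controls were DMSO only for no effect and tetraoctylammonium bromide control for full effect; nearly all actives have a fitted effect of over 65% in size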
Summary of the method: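 Lymphoblastoid LYMP2-004 cells, 2500 per well, were preincubated for 5 hr and then treated with compound for 24 h at 37 C in complete medium. Viability was read as cellular ATP by CellTiter-Glo luminescence, and AC50 values were taken from Hill fits to concentration-response data.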

[16] = Cell Viability - LYMP2-005 (AID 967);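 further: plate controls were DMSO only for no effect and 92 µM tetraoctylammonium bromide control for full effect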
Summary of the method: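 qHTS viability screen in LYMP2-005 cells: 24 h at 37 C with compound, ATP luminescence via CellTiter-Glo, AC50 from Hill curves.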

[17] = Cell Viability - LYMP2-011 (AID 969);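 further: 0% = DMSO only and full inhibition = 92 µM tetraoctylammonium bromide; nearly all actives have a fitted effect of over 60% in size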
Summary of the method: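 2500 cells/well in complete medium, compound-treated 24 h at 37 C. Viability read as intracellular ATP by CellTiter-Glo luminescence after 30 min at room temperature. AC50 from Hill fits of qHTS concentration-response data.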

[18] = Cell Viability - LYMP2-013 (AID 970);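 further: 0% = DMSO only and full inhibition = tetraoctylammonium bromide control; nearly all actives have a fitted effect of over 55% in size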
Summary of the method: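 Human lymphoblastoid LYMP2-013 cells, 2500/well, treated 24 h at 37 C in complete medium; viability as intracellular ATP by CellTiter-Glo luminescence after 30 min. AC50 from Hill fits of qHTS concentration-response.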

[19] = Cell Viability - LYMP2-015 (AID 971);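 further: 0% = DMSO only and full effect = 92 µM tetraoctylammonium bromide; nearly all actives have a fitted effect of over 55% in size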
Summary of the method: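 LYMP2-015 human lymphoblastoid cells (2500/well) in complete medium, compound-treated 24 h at 37 C; viability read as cellular ATP by CellTiter-Glo luminescence after 30 min at room temperature. AC50 from Hill-equation fits of qHTS concentration-response data.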

[20] = Cell Viability - LYMP2-017 (AID 972); further: on the % scale 0 is the no-effect control and ±100 the full control effect; nearly all actives have a fitted effect of over 55% in size
Summary of the method: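 LYMP2-017 human lymphoblastoid cells (2500/well) settled 5 hr at 37 C, then exposed to compound 24 hr at 37 C in complete medium. Viability taken as intracellular ATP by CellTiter-Glo luminescence after 30 min at RT; AC50 from Hill fits.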

[21] = Cell Viability - LYMP2-019 (AID 973);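 further: 0% = DMSO alone and full effect = 92 µM tetraoctylammonium bromide; nearly all actives have a fitted effect of over 55% in size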
Summary of the method: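 Human lymphoblastoid LYMP2-019 cells (2500/well) preincubated 5 h at 37 C, then treated 24 h at 37 C in complete medium. Viability by CellTiter-Glo ATP luminescence after 30 min at room temperature; AC50 from Hill fits.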

[22] = Cell Viability - LYMP2-021 (AID 974)
Summary of the method: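 Human lymphoblastoid LYMP2-021 cells, 2500/well in complete medium, treated 24 hours at 37 C. Intracellular ATP by CellTiter-Glo luminescence (30 min, RT); AC50 from Hill fits of concentration-response.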

[23] = Cell Viability - LYMP2-023 (AID 975)
Summary of the method: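 LYMP2-023 human lymphoblastoid cells, 2500/well, preincubated 5 hr at 37 C, then compound-treated 24 hr at 37 C in complete medium. CellTiter-Glo luminescence (ATP) after 30 min at room temperature; AC50 from Hill-equation fits; tetraoctylammonium bromide positive control.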

[24] = Cell Viability - LYMP2-025 (AID 976);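 further: plate controls were DMSO only for no effect and tetraoctylammonium bromide control for full effect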
Summary of the method: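 Human lymphoblastoid LYMP2-025 cells, 2500/well, exposed 24 h at 37 C in complete medium in 1536-well qHTS. Viability as cellular ATP by CellTiter-Glo luminescence; AC50 from Hill fits of concentration-response data.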

Cytochrome P450 3A4 (Homo sapiens), sequence (P08684 whole entry, looked up): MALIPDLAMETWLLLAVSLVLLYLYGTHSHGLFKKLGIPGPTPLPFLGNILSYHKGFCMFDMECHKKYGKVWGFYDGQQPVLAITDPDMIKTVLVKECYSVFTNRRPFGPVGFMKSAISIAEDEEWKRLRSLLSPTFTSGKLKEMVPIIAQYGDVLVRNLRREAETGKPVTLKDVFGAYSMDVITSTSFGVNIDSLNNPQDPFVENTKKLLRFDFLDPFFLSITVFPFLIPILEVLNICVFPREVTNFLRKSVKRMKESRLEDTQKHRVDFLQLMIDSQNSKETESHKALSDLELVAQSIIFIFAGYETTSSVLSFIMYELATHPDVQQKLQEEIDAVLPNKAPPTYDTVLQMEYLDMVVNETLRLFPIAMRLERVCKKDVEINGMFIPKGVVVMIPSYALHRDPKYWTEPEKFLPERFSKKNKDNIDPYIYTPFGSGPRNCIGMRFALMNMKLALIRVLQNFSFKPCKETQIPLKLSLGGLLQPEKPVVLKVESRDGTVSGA

CCC[CH2][Sn]([Cl])([Cl])[Cl]
inactive: caspase-3 activation [1] 0.958% | outcome [2] | caspase-3 activation [3] 6.84% | Potency [4] | Potency [5] | Potency [6] | Potency [7] | Potency [8] | outcome [9] | Potency [10] | Potency [11] | Potency [12] | Potency [13] | Potency [14] | Potency [15] | Potency [16] | Potency [17] | Potency [18] | Potency [19] | Potency [20] | Potency [21] | Potency [22] | Potency [23] | Potency [24]
